According to the supplement of paper PMC10646978:
± gives the standard deviation.

Assays:
Details in all cases: modulator concentration 10 µM
[1] = system: RAW-Dual (murine macrophage reporter line); test: NF-kB reporter (SEAP) activity fold change vs agonist alone; higher = enhanced NF-kB activity
Summary of the method: (§1)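 Compound reached 10 μM final in each well by pin transfer, onto RAW-Dual murine macrophage reporter cells seeded at 50 000 per well in 384-well plates. After 1 hour at 37 °C, the cells were stimulated overnight with a PRR agonist. SEAP in the supernatant was read with QUANTI-Blue at 620 nm absorbance for NF-κB, and Lucia luciferase was read with QUANTI-Luc luminescence for IRF. Each signal was turned into fold change against the mean agonist-only control on the same plate, and two replicate plates were averaged with propagated errors.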

[2] = system: RAW-Dual (murine macrophage reporter line); test: IRF reporter (Lucia luciferase) activity fold change vs agonist alone; higher = enhanced IRF activity
Summary of the method: as §1

[3] = system: RAW-Dual (murine macrophage reporter line); test: viability score (confluency relative to resting cells, overnight) (fraction); higher = more viable, active = viable (0.7 or more)
Summary of the method: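 Compound was added at a final 10 μM to RAW-Dual macrophages in 384-well plates and left overnight. Confluency was imaged with IncuCyte, and two masks were generated in IncuCyte software over all imaged wells. Each viability score is confluency relative to resting cells, and a compound met the cutoff only when both masks were above 70% of resting cells.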

[4] = agonist: CpG ODN 1826 0.5 ug/mL

`COc1ccc(C2OCC3C(c4ccc(OC)c(OC)c4)OCC23)cc1OC` (stereo unspecified) showed an NF-kB reporter [1, 4] of 1.18 ± 0.091, an NF-kB reporter ([1]; agonist: LPS 0.1 ug/mL) of 1.03 ± 0.094 and an NF-kB reporter ([1]; agonist: MPLA […]) of 1.08 ± 0.11. For the same compound, the IRF reporter ([2]; agonist: 3'3'-cGAMP 10 ug/mL) was 1.11 ± 0.088, the IRF reporter ([2]; agonist: LPS 0.1 ug/mL) was 1.07 ± 0.13 and the IRF reporter ([2]; agonist: MPLA […]) was 1.21 ± 0.23. For the same compound, the viability score [3] was 1.01 (active).

Work on `CCOc1ccc2nc(S(N)(=O)=O)sc2c1` yielded an NF-kB reporter [1, 4] of 0.804 ± 0.2, an NF-kB reporter ([1]; agonist: LPS 0.1 ug/mL) of 1.02 ± 0.051 and an NF-kB reporter ([1]; agonist: MPLA […]) of 0.985 ± 0.067. It also gave an IRF reporter ([2]; agonist: 3'3'-cGAMP 10 ug/mL) of 0.855 ± 0.029, an IRF reporter ([2]; agonist: LPS 0.1 ug/mL) of 0.897 ± 0.11 and an IRF reporter ([2]; agonist: MPLA […]) of 0.953 ± 0.2. For the same compound, the viability score [3] was 1.01 (active).

`CN1CCN(C(CC(=O)Nc2cccc(C(F)(F)F)c2)C(=O)O)CC1` (stereo unspecified) showed an NF-kB reporter [1, 4] of 1.02 ± 0.051, an NF-kB reporter ([1]; agonist: LPS 0.1 ug/mL) of 1.09 ± 0.086 and an NF-kB reporter ([1]; agonist: MPLA […]) of 0.859 ± 0.038. The IRF reporter ([2]; agonist: 3'3'-cGAMP 10 ug/mL) was 0.979 ± 0.049, the IRF reporter ([2]; agonist: LPS 0.1 ug/mL) was 1.16 ± 0.1 and the IRF reporter ([2]; agonist: MPLA […]) was 1.17 ± 0.26. For the same compound, the viability score [3] was 0.999 (active).

In the case of `COc1ccc(N(CC(=O)Nc2ccccc2C(F)(F)F)S(C)(=O)=O)cc1Cl`, the NF-kB reporter [1, 4] is reported as 0.96 ± 0.075, the NF-kB reporter ([1]; agonist: LPS 0.1 ug/mL) is reported as 1.02 ± 0.097 and the NF-kB reporter ([1]; agonist: MPLA […]) is reported as 0.979 ± 0.045. The IRF reporter ([2]; agonist: 3'3'-cGAMP 10 ug/mL) was 0.961 ± 0.17, the IRF reporter ([2]; agonist: LPS 0.1 ug/mL) was 1.02 ± 0.045 and the IRF reporter ([2]; agonist: MPLA […]) was 1.02 ± 0.19. For the same compound, the viability score [3] was 1 (active).

`O=C(CC1CCCCN1S(=O)(=O)c1ccccc1)NCCC1=CCCCC1` (stereo unspecified) showed an NF-kB reporter [1, 4] of 0.994 ± 0.13, an NF-kB reporter ([1]; agonist: LPS 0.1 ug/mL) of 1.21 ± 0.095 and an NF-kB reporter ([1]; agonist: MPLA […]) of 0.903 ± 0.13. It also gave an IRF reporter ([2]; agonist: 3'3'-cGAMP 10 ug/mL) of 1.03 ± 0.054, an IRF reporter ([2]; agonist: LPS 0.1 ug/mL) of 1.23 ± 0.08 and an IRF reporter ([2]; agonist: MPLA […]) of 1.38 ± 0.11. The viability score [3] was 1.01 (active).

Compound `CCc1cc(=O)oc2cc(OCC(=O)OC(C)C)ccc12` has an NF-kB reporter [1, 4] of 0.827 ± 0.064, an NF-kB reporter ([1]; agonist: LPS 0.1 ug/mL) of 0.857 ± 0.042 and an NF-kB reporter ([1]; agonist: MPLA […]) of 1.11 ± 0.096. It also gave an IRF reporter ([2]; agonist: 3'3'-cGAMP 10 ug/mL) of 1.04 ± 0.048, an IRF reporter ([2]; agonist: LPS 0.1 ug/mL) of 1.44 ± 0.096 and an IRF reporter ([2]; agonist: MPLA […]) of 1.73 ± 0.24. For the same compound, the viability score [3] was 1 (active).

`Cn1cnc([N+](=O)[O-])c1Sc1ncnc2nc[nH]c12` showed an NF-kB reporter [1, 4] of 1.1 ± 0.2, an NF-kB reporter ([1]; agonist: LPS 0.1 ug/mL) of 0.844 ± 0.23 and an NF-kB reporter ([1]; agonist: MPLA […]) of 0.983 ± 0.077. It also gave an IRF reporter ([2]; agonist: 3'3'-cGAMP 10 ug/mL) of 0.934 ± 0.031, an IRF reporter ([2]; agonist: LPS 0.1 ug/mL) of 1.2 ± 0.33 and an IRF reporter ([2]; agonist: MPLA […]) of 0.986 ± 0.23. The viability score [3] was 0.983 (active).

For `O=C(CSc1ccc2ccccc2n1)NC1=NCCS1`, the NF-kB reporter [1, 4] was 0.89 ± 0.051, the NF-kB reporter ([1]; agonist: LPS 0.1 ug/mL) was 0.986 ± 0.062 and the NF-kB reporter ([1]; agonist: MPLA […]) was 0.972 ± 0.06. It also gave an IRF reporter ([2]; agonist: 3'3'-cGAMP 10 ug/mL) of 0.968 ± 0.033, an IRF reporter ([2]; agonist: LPS 0.1 ug/mL) of 1.2 ± 0.077 and an IRF reporter ([2]; agonist: MPLA […]) of 0.958 ± 0.23. For the same compound, the viability score [3] was 1.01 (active).

In the case of `NC(=O)c1cn(Cc2c(F)cccc2F)nn1`, the NF-kB reporter [1, 4] is reported as 1.01 ± 0.075, the NF-kB reporter ([1]; agonist: LPS 0.1 ug/mL) is reported as 0.951 ± 0.12 and the NF-kB reporter ([1]; agonist: MPLA […]) is reported as 1 ± 0.049. The IRF reporter ([2]; agonist: 3'3'-cGAMP 10 ug/mL) was 1.17 ± 0.3, the IRF reporter ([2]; agonist: LPS 0.1 ug/mL) was 0.923 ± 0.08 and the IRF reporter ([2]; agonist: MPLA […]) was 0.906 ± 0.12. For the same compound, the viability score [3] was 0.999 (active).

In the case of `COc1ccc(NCN2C(=O)c3ccccc3C2=O)c(OC)c1`, the NF-kB reporter [1, 4] is reported as 0.844 ± 0.066, the NF-kB reporter ([1]; agonist: LPS 0.1 ug/mL) is reported as 0.972 ± 0.058 and the NF-kB reporter ([1]; agonist: MPLA […]) is reported as 1.08 ± 0.1. It also gave an IRF reporter ([2]; agonist: 3'3'-cGAMP 10 ug/mL) of 0.911 ± 0.044, an IRF reporter ([2]; agonist: LPS 0.1 ug/mL) of 1.42 ± 0.084 and an IRF reporter ([2]; agonist: MPLA […]) of 1.61 ± 0.21. For the same compound, the viability score [3] was 0.991 (active).

`Cc1cc(C)c(S(=O)(=O)N2CCN(C(=O)N(C)C)CC2)c(C)c1` showed an NF-kB reporter [1, 4] of 1.83 ± 0.4, an NF-kB reporter ([1]; agonist: LPS 0.1 ug/mL) of 1.21 ± 0.24 and an NF-kB reporter ([1]; agonist: MPLA […]) of 2.12 ± 0.63. It also gave an IRF reporter ([2]; agonist: 3'3'-cGAMP 10 ug/mL) of 0.505 ± 0.32, an IRF reporter ([2]; agonist: LPS 0.1 ug/mL) of 0.802 ± 0.48 and an IRF reporter ([2]; agonist: MPLA […]) of 0.738 ± 0.31. For the same compound, the viability score [3] was 0.564 (inactive).

For `Cn1nc(CNS(=O)(=O)c2cccc(C(F)(F)F)c2)c2c1CCOC2`, the NF-kB reporter [1, 4] was 1.13 ± 0.34, the NF-kB reporter ([1]; agonist: LPS 0.1 ug/mL) was 1.08 ± 0.061 and the NF-kB reporter ([1]; agonist: MPLA […]) was 1.02 ± 0.065. It also gave an IRF reporter ([2]; agonist: 3'3'-cGAMP 10 ug/mL) of 0.955 ± 0.035, an IRF reporter ([2]; agonist: LPS 0.1 ug/mL) of 1.05 ± 0.13 and an IRF reporter ([2]; agonist: MPLA […]) of 1.12 ± 0.11. For the same compound, the viability score [3] was 1 (active).

In the case of `O=c1oc2c3c4c(cc2cc1-c1nnc(-c2ccccc2)o1)CCCN4CCC3`, the NF-kB reporter [1, 4] is reported as 1.01 ± 0.12, the NF-kB reporter ([1]; agonist: LPS 0.1 ug/mL) is reported as 1.04 ± 0.1 and the NF-kB reporter ([1]; agonist: MPLA […]) is reported as 0.98 ± 0.058. The IRF reporter ([2]; agonist: 3'3'-cGAMP 10 ug/mL) was 1.02 ± 0.058, the IRF reporter ([2]; agonist: LPS 0.1 ug/mL) was 1.41 ± 0.17 and the IRF reporter ([2]; agonist: MPLA […]) was 1.04 ± 0.069. The viability score [3] was 1.01 (active).

With `COc1ccc([N+](=O)[O-])cc1NC(=O)c1ccccc1SC` the NF-kB reporter [1, 4] was 0.656 ± 0.079, the NF-kB reporter ([1]; agonist: LPS 0.1 ug/mL) was 0.705 ± 0.14 and the NF-kB reporter ([1]; agonist: MPLA […]) was 0.88 ± 0.086. It also gave an IRF reporter ([2]; agonist: 3'3'-cGAMP 10 ug/mL) of 0.945 ± 0.031, an IRF reporter ([2]; agonist: LPS 0.1 ug/mL) of 1.03 ± 0.23 and an IRF reporter ([2]; agonist: MPLA […]) of 1.17 ± 0.33. For the same compound, the viability score [3] was 0.987 (active).

`Cc1cc2nc(SCc3cc4c(cc3Cl)OCO4)[nH]c2cc1C` showed an NF-kB reporter [1, 4] of 0.749 ± 0.065, an NF-kB reporter ([1]; agonist: LPS 0.1 ug/mL) of 0.976 ± 0.047 and an NF-kB reporter ([1]; agonist: MPLA […]) of 0.91 ± 0.094. It also gave an IRF reporter ([2]; agonist: 3'3'-cGAMP 10 ug/mL) of 0.636 ± 0.042, an IRF reporter ([2]; agonist: LPS 0.1 ug/mL) of 1.2 ± 0.083 and an IRF reporter ([2]; agonist: MPLA […]) of 1.25 ± 0.12. For the same compound, the viability score [3] was 1.01 (active).

`O=C(Nc1ccon1)C1CN(C(=O)COc2ccccc2F)C1` was tested, and the NF-kB reporter [1, 4] was 1.08 ± 0.18, the NF-kB reporter ([1]; agonist: LPS 0.1 ug/mL) was 1.07 ± 0.14 and the NF-kB reporter ([1]; agonist: MPLA […]) was 1.04 ± 0.1. For the same compound, the IRF reporter ([2]; agonist: 3'3'-cGAMP 10 ug/mL) was 1.06 ± 0.042, the IRF reporter ([2]; agonist: LPS 0.1 ug/mL) was 1.25 ± 0.24 and the IRF reporter ([2]; agonist: MPLA […]) was 1.33 ± 0.2. The viability score [3] was 0.992 (active).

Compound `CC1=C(C(=O)Nc2ccc(C)cn2)C(c2ccccc2Cl)C2=C(CCCC2=O)N1` (stereo unspecified) has an NF-kB reporter [1, 4] of 1.01 ± 0.12, an NF-kB reporter ([1]; agonist: LPS 0.1 ug/mL) of 0.983 ± 0.062 and an NF-kB reporter ([1]; agonist: MPLA […]) of 0.847 ± 0.053. It also gave an IRF reporter ([2]; agonist: 3'3'-cGAMP 10 ug/mL) of 1.02 ± 0.034, an IRF reporter ([2]; agonist: LPS 0.1 ug/mL) of 1.43 ± 0.12 and an IRF reporter ([2]; agonist: MPLA […]) of 1.1 ± 0.08. For the same compound, the viability score [3] was 1.01 (active).

In the case of `Cc1c(Cl)cccc1S(=O)(=O)NCc1ccnc(N2CCCC2=O)c1`, the NF-kB reporter [1, 4] is reported as 1.01 ± 0.055, the NF-kB reporter ([1]; agonist: LPS 0.1 ug/mL) is reported as 1.03 ± 0.094 and the NF-kB reporter ([1]; agonist: MPLA […]) is reported as 0.92 ± 0.043. It also gave an IRF reporter ([2]; agonist: 3'3'-cGAMP 10 ug/mL) of 0.993 ± 0.057, an IRF reporter ([2]; agonist: LPS 0.1 ug/mL) of 1.07 ± 0.079 and an IRF reporter ([2]; agonist: MPLA […]) of 1.03 ± 0.093. The viability score [3] was 0.957 (active).
